Screening data deposited in PubChem BioAssay by National Center for Advancing Translational Sciences (NCATS).
Giardia kill = Small Molecules that selectively kill Giardia lamblia: qHTS; Giardia lamblia trophozoite viability; activity change, % at 7.66 µM, hits read low; hit rate 0.15% among 340,000; in the data active = activity change below about -80%; inconclusive = between about -30% and that limit;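 also: parasites exposed to compound for two days anaerobically before the ATP read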
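Trophozoite viability was measured as ATP-dependent luminescence, read 15-30 min after reagent addition. Before that, parasites at 100 cells/well were exposed to compounds for 48 h, anaerobically, at 37 deg C.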
ELG1 DNA repair = qHTS screen for small molecules that inhibit ELG1-dependent DNA repair in human embryonic kidney (HEK293T) cells expressing luciferase-tagged ELG1; AID 504467, 2011; hit rate 2.3% among 330,000; HEK293T ELG1-luciferase reporter, luminescence, 16 h; DNA damage induced by 5-fluorouridine; Potency, µM (doses to about 46.1 µM), for inactives: at the highest dose activity change, negative = inhibition, hits mostly inhibitors; also: potency is read from the fitted curve at half-maximal effect; nearly all actives have a fitted effect of over 55% in size
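Overnight (16 hr) co-exposure of 2,000 cells/well to 5-fluorouridine and compound at 37 °C preceded detection. Luciferase was quantified via ONE-Glo luminescence; loss of signal denotes inhibition.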
IL-1B inflam inh = qHTS for Inhibitors of Inflammasome Signaling: IL-1-beta AlphaLISA Primary Screen; THP-1 LPS/ATP IL-1B secretion, AlphaLISA, 16 h; hits give low values; activity change, % at 57.5 µM; hit rate 4.7% among 360,000; AID 743279, 2014; in the data active = activity change below about -50%; inconclusive = mostly about -30% to -49%
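Secreted IL-1B measured by AlphaLISA bead assay after 16 h compound exposure of THP-1 cells; compounds (final up to 57.5 uM) added 1 h before LPS (250 ng/mL) and ATP (1.25 mM) stimulation; lower signal means less secretion.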
TDP1 cell noCPT = qHTS for Inhibitors of human tyrosyl-DNA phosphodiesterase 1 (TDP1): qHTS in cells in absence of CPT. Potency, µM (top dose mostly 46.2 µM), for inactives: at the top dose activity change, negative = growth inhibition, actives largely listed as inhibitors. hit rate 15% among 420,000. DT40 Tdp1-/- hTDP1 cells, no CPT, ATP luminescence, 48 h; also: potency is read from the fitted curve at half-maximal effect; nearly all actives have a fitted effect of over 55% in size
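Readout: luminescence from CellTiter-Glo after 30 min in the dark at RT. Cells: DT40 Tdp1-/- with stable hTDP1, 400/well. Exposure: compounds alone, ≥48 hr, 37 °C.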
TDP1 block = qHTS Assay for Inhibitors of Tyrosyl-DNA Phosphodiesterase (TDP1); Tyrosyl-DNA phosphodiesterase 1 (Homo sapiens), Q9NUW8; recombinant TDP1, AlphaScreen DNA substrate cleavage; Potency, µM (top dose mostly 130 µM), inactives show top-dose activity change, negative = inhibition, actives largely listed as inhibitors; hit rate 0.28% among 350,000; also: potency is read from the fitted curve at half-maximal effect; nearly all actives have a fitted effect of over 40% in size
Target sequence (Q9NUW8 whole entry, looked up): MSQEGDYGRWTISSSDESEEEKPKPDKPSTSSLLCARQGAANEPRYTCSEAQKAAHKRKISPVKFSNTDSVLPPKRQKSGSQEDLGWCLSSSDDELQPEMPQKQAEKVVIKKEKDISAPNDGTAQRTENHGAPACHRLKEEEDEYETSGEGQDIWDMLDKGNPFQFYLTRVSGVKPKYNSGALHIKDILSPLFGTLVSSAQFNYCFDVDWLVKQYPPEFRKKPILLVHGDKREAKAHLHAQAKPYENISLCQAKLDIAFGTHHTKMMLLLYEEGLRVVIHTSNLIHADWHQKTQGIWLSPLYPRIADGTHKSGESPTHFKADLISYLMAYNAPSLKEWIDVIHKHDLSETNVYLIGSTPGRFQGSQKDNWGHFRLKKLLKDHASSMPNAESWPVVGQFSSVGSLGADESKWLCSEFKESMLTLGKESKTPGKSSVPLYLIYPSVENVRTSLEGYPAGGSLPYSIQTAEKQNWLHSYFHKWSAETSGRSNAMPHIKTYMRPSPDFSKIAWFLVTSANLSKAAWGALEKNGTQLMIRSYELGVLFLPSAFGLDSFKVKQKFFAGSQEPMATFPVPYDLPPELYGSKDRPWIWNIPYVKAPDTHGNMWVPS
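Steps: enzyme plus compound, 15 min RT; add biotin/phosphotyrosine-FITC oligonucleotide (15 nM final), react 5 min; add donor/acceptor beads (10 ug/ml final), 10 min; read AlphaScreen. Tdp1 at 1 nM final.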
DT40 TDP1 CPT = qHTS for Inhibitors of human tyrosyl-DNA phosphodiesterase 1 (TDP1): qHTS in cells in presence of CPT. chicken DT40 Tdp1-/-;hTDP1 cells + 20 nM CPT, ATP luminescence, 48 h. AID 686979, 2013. hit rate 12% among 420,000. Potency, µM (series often up to 46.2 µM), for the others: top-dose activity change, negative = growth inhibition, actives largely listed as inhibitors; also: potency is read from the fitted curve at half-maximal effect; nearly all actives have a fitted effect of over 55% in size
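Chicken DT40 Tdp1-/- cells stably complemented with human TDP1 were seeded at 400 cells/well in medium containing 20 nM camptothecin, exposed to pin-transferred compounds, and grown at 37 °C for at least 48 hr. Viability was read as ATP luminescence.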
Active calls of the source: *; [ ] = another dose, or the depositor's remark. Most compounds without a hit are left out; they make up all but 19% or so of the library. Unless noted, calls follow the shape of the dose curve; as a rule, active = well fitted curve in the direction sought with a large enough effect; inconclusive = small, poorly fitted or top-dose-only effect, or another doubt; inactive = no such curve, though single readings can be large; an effect the other way counts as inactive or inconclusive. % is scaled to controls: 0 for no effect and ±100 for the full control effect.

What do the screens show for `CCOCCc1nn2c(=O)cc(COC(=O)c3ccc(NC(=O)C4CCCCC4)cc3)nc2s1`?
TDP1 cell noCPT: inconclusive; TDP1 block: -6%; DT40 TDP1 CPT: inconclusive

Results for O=C(c1cc(-c2ccncc2)nc2ccccc12)N1CCN(S(=O)(=O)/C=C/c2ccccc2)CC1 ?
Giardia kill: -7; ELG1 DNA repair: inconclusive; IL-1B inflam inh: inconclusive; TDP1 cell noCPT: 18µM*; TDP1 block: -3%; DT40 TDP1 CPT: inconclusive

What do the screens show for `CC(C)N1CCc2c(sc(N)c2C#N)C1`?
Giardia kill: 1; ELG1 DNA repair: 0%; IL-1B inflam inh: 37; TDP1 cell noCPT: inconclusive; TDP1 block: 7%; DT40 TDP1 CPT: inconclusive

What do the screens show for `CC1CC(C)CN(C(=O)C(NS(=O)(=O)c2ccc(Br)s2)c2ccccc2)C1` (stereo not given)?
Giardia kill: 5; ELG1 DNA repair: -15%; IL-1B inflam inh: 2; TDP1 cell noCPT: 15µM*; TDP1 block: 7%; DT40 TDP1 CPT: 18µM*

How did Cc1ccc(-c2nc3sc(C(N)=O)c(N)c3c3c2CCCC3)cc1 do in these assays?
Giardia kill: -3; ELG1 DNA repair: inconclusive; IL-1B inflam inh: -2; TDP1 cell noCPT: inconclusive; TDP1 block: -1%; DT40 TDP1 CPT: inconclusive

What do the screens show for `COc1ccc(C(=O)c2cn(Cc3ccccc3F)c3ccc(F)cc3c2=O)cc1`?
TDP1 cell noCPT: 21µM*; TDP1 block: 6%; DT40 TDP1 CPT: inconclusive

Results for COc1cc(OC)c(NC(=O)CCc2ccccc2)cc1Cl ?
Giardia kill: -9; ELG1 DNA repair: 5%; IL-1B inflam inh: 8; TDP1 cell noCPT: -14%; TDP1 block: 0%; DT40 TDP1 CPT: -6%

How did O=C(NCCN1CCCC1)c1ccc(Cn2c(=S)[nH]c3cc4c(cc3c2=O)OCO4)cc1 do in these assays?
Giardia kill: 5; ELG1 DNA repair: -6%; IL-1B inflam inh: 16; TDP1 cell noCPT: 23µM*; TDP1 block: 2%; DT40 TDP1 CPT: -29%

What do the screens show for `COc1ccc(C(=O)O/N=C(\N)Cc2ccc(Cl)c(Cl)c2)cc1OC`?
Giardia kill: -10; ELG1 DNA repair: 18µM*; IL-1B inflam inh: -6; TDP1 cell noCPT: inconclusive; TDP1 block: 1%; DT40 TDP1 CPT: 16µM*

What do the screens show for `O=C(NCc1ccc(Cl)cc1)c1cccc(NC(=O)c2ccccc2)c1`?
Giardia kill: 19; ELG1 DNA repair: 18µM*; IL-1B inflam inh: inconclusive; TDP1 cell noCPT: inconclusive; TDP1 block: -1%; DT40 TDP1 CPT: inconclusive

How did Cc1ccc(C)c(N2CCN(S(=O)(=O)c3cc(C(=O)Nc4ccccc4C(F)(F)F)ccc3F)CC2)c1 do in these assays?
TDP1 cell noCPT: 13µM*; TDP1 block: 8%; DT40 TDP1 CPT: 12µM*

What do the screens show for `COc1ccc(C2=C(C)C(=O)N(Cc3ccc(C(=O)Nc4cccc(F)c4)cc3)S2(=O)=O)cc1`?
TDP1 cell noCPT: 23µM*; TDP1 block: 7%; DT40 TDP1 CPT: 21µM*

How did COc1ccc(C(CNC(=O)COc2cc(C)c(Cl)c(C)c2)N2CCCCC2)cc1 (stereo not given) do in these assays?
Giardia kill: 23; ELG1 DNA repair: -2%; IL-1B inflam inh: inconclusive; TDP1 cell noCPT: 16µM*; TDP1 block: 3%; DT40 TDP1 CPT: 23µM*

Results for CCOC(=O)c1cc([N+](=O)[O-])cc([N+](=O)[O-])c1Sc1ncnc2nc[nH]c12 ?
Giardia kill: -9; IL-1B inflam inh: -100*; TDP1 cell noCPT: 2.6µM*; DT40 TDP1 CPT: 1.8µM*

What do the screens show for `O=S(=O)(NCC(c1ccco1)N1CCOCC1)c1ccc(F)cc1` (stereo not given)?
TDP1 cell noCPT: -10%; TDP1 block: 5%; DT40 TDP1 CPT: -12%

How did Cc1cc(C)n(-c2nnc(C)n2/N=C/c2ccccc2OCc2ccccc2Cl)n1 do in these assays?
Giardia kill: -28; ELG1 DNA repair: -35%; IL-1B inflam inh: -6; TDP1 cell noCPT: 21µM*; TDP1 block: 0%; DT40 TDP1 CPT: inconclusive

Results for CCCOc1ccccc1OCC(=O)Nc1ccc(S(=O)(=O)N2CCCC2)cc1 ?
Giardia kill: -8; ELG1 DNA repair: inconclusive; IL-1B inflam inh: 1; TDP1 cell noCPT: 16µM*; TDP1 block: 7%; DT40 TDP1 CPT: inconclusive

How did CCN=C1S/C(=C\c2cn(C(C)=O)nc2-c2ccccc2)C(=O)N1CC do in these assays?
Giardia kill: -16; ELG1 DNA repair: inconclusive; IL-1B inflam inh: -4; TDP1 cell noCPT: inconclusive; TDP1 block: 2%; DT40 TDP1 CPT: 16µM*

What do the screens show for `O=C(Nc1ccc(F)c(Cl)c1)c1cc(C2CCCN(S(=O)(=O)c3ccccc3)C2)on1` (stereo not given)?
IL-1B inflam inh: -15; TDP1 cell noCPT: inconclusive; DT40 TDP1 CPT: inconclusive

Results for COc1cc(/C=C2\SC(=O)N(CC(=O)Nc3ccccc3F)C2=O)cc(Cl)c1O ?
Giardia kill: 8; ELG1 DNA repair: -18%; IL-1B inflam inh: 31; TDP1 cell noCPT: 13µM*; DT40 TDP1 CPT: 18µM*

Results for CCOC(=O)c1cc(-c2ccco2)nc2c1c(C)nn2CCC#N ?
Giardia kill: -1; ELG1 DNA repair: inconclusive; IL-1B inflam inh: -29; TDP1 cell noCPT: inconclusive; TDP1 block: 3%; DT40 TDP1 CPT: inconclusive

What do the screens show for `CCN(c1cccc(C)c1)S(=O)(=O)c1nnc(NC(=O)C2CCCCC2)s1`?
TDP1 cell noCPT: inconclusive; TDP1 block: -12%; DT40 TDP1 CPT: inconclusive

What do the screens show for `O=C(Nc1ccccc1N1CCCCC1)c1cccc(Cl)c1`?
Giardia kill: 3; ELG1 DNA repair: -17%; IL-1B inflam inh: 13; TDP1 cell noCPT: inconclusive; DT40 TDP1 CPT: inconclusive
